{"source": "PubChem BioAssay AID651819", "about": "(National Center for Advancing Translational Sciences (NCATS), 2012)", "note": "Where “and” joins values, the source holds several entries; their conditions need not be identical. Identical values can stand only once. About 1,100 (0.31%) of roughly 360,000 compounds were called active. Many of the other results were omitted from the sample, so actives are more common in it than they were. Unmarked numbers belong to inactive results. No stated cut-off is given here; in the data, active means activity change below about -30%; inactive means the rest. On the % scale 0 is the no-effect control and ±100 the full control effect."}
{"tested_on": "cytosolic chaperonin (CCT/TRiC complex)", "assay": "High-Throughput Screening for Modulators of Cytosolic Chaperonin Activity", "details": "purified chaperonin ATPase assay, HTRF ADP detection, 30 min; active compounds read low", "outline": "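Enzyme 40 or 20 nM (batch-dependent) in Tris pH 7.4/KCl/MgCl2/DTT; cpd 76 uM single point; ATP 10 uM; 30 min 37 °C; Transcreener ADP HTRF detection, 30 min RT; ratio 665/615.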"}
{"smiles": "O=C(Nc1ccccc1-c1nnn(CC(=O)N2CCN(c3ccccc3)CC2)n1)c1cccs1", "activity change": "-3.64%"}
{"smiles": "CC1=C(C(=O)OC(C)(C)C)C(c2ccc(Br)cc2)NC(=O)N1CCCC(=O)O", "note": "(centres undefined)", "activity change": "-0.201%"}
{"smiles": "COc1cc(Cl)c(C)cc1NC(=O)CSc1nnc(-c2ccco2)n1CC(C)C", "activity change": "-2.06%"}
{"smiles": "CC(C)N1C(=O)C2C(C(=O)NC3CCCCC3)C3C=CC2(O3)C1C(=O)NC1CCCC1", "note": "(centres undefined)", "activity change": "-2.56%"}
{"smiles": "O=C(NCCCNC(=O)NC1CCCCC1)NC1CCCCC1", "activity change": "-1.85%"}
{"smiles": "CCCCC(CC)CNC(=O)CCCCn1c(=O)[nH]c2ccsc2c1=O", "note": "(centres undefined)", "activity change": "1.33%"}
{"smiles": "COc1cccc(NC(=O)CSc2nnc(C3CCCCC3)n2N)c1", "activity change": "-45.1% (active)"}
{"smiles": "O=C(Nc1cccc(Cl)c1Cl)c1ccccc1NC(=O)C1CC=CCC1C(=O)O", "note": "(centres undefined)", "activity change": "1.29%"}
{"smiles": "O=C1c2ccccc2C(O)N1Cc1ccccc1", "note": "(centres undefined)", "activity change": "-1.07%"}
{"smiles": "COc1ccc(CCNS(=O)(=O)c2ccc(F)cc2)cc1OC", "activity change": "-67.3% (active)"}
{"smiles": "C=CCN(N=Nc1cccc([N+](=O)[O-])c1)c1cccc([N+](=O)[O-])c1", "activity change": "-0.537%"}
{"smiles": "CN(C)S(=O)(=O)c1cccc(-c2nn(-c3ccccc3)cc2/C=C2\\SC(=S)N(CC(=O)O)C2=O)c1", "activity change": "-61.8% (active)"}
{"smiles": "COc1ccc(-c2csc(NC(=O)c3ccc(N4C(=O)CCC4=O)cc3)n2)cc1OC", "activity change": "-39.6% (active)"}
{"smiles": "O=C(CCc1nnc2ccc(NCc3ccco3)nn12)Nc1cc(F)ccc1F", "activity change": "-33.9% (active)"}
{"smiles": "O=C(Nc1ccccc1-c1nnn(CC(=O)N2CCCc3ccccc32)n1)c1cccc(Cl)c1", "activity change": "-0.628%"}
{"smiles": "Cc1ccccc1CN1CCN(CC(=O)NCc2ccccn2)C1=O", "activity change": "0.386%"}
{"smiles": "COc1cc(NC(=O)c2ccc(-c3csc(C)n3)cc2)c(OC)cc1Cl", "activity change": "-4.58%"}
{"smiles": "COC(=O)Nc1ncc(CN2C(=O)c3ccccc3C2=O)s1", "activity change": "-0.4%"}
{"smiles": "COc1ccc(CCNC(=O)CCc2ccccc2O)cc1OC", "activity change": "-0.891%"}
{"smiles": "CC(C)(C)C(=O)NC1CC2CCCC(C1)N2C(=O)Nc1ccccc1F", "note": "(centres undefined)", "activity change": "-5.23%"}
{"smiles": "Cc1nn(CC(=O)NC2CCCCC2)c(=O)c2cccn12", "activity change": "0.008%"}
{"smiles": "O=C(CCC(=O)c1cccs1)NC1CCCCCC1", "activity change": "0.811%"}
{"smiles": "CC1CCC2(CC1)NC(=O)N(CC(=O)c1cccn1C)C2=O", "note": "(centres undefined)", "activity change": "0.876%"}
{"smiles": "Cc1cccc(-n2c(SCC(=O)Nc3cccc(S(=O)(=O)NC4=NCCCCC4)c3)nc3ccccc3c2=O)c1C", "activity change": "-6.85%"}
{"smiles": "COC(=O)c1ccc(COc2cc([N+](=O)[O-])cc3cccnc23)cc1", "activity change": "-0.442%"}
{"smiles": "Cc1ccc(-n2ncc3c2CC(C)(C)CC3NC(=O)Cc2c(C)noc2C)cc1", "note": "(centres undefined)", "activity change": "1.55%"}
{"smiles": "CCc1nc2sc3c(Cl)ncnc3c2c2c1CCCC2", "activity change": "-2.15%"}
{"smiles": "CC(C)(C)CN1C(=O)C(=O)NC[C@H]1Cc1cccc2ccccc12", "activity change": "-2.37%"}
{"smiles": "CCCCCCn1cc(C(=O)O)c(=O)c2cc(F)c(N3CCCCC3)cc21", "activity change": "-2.93%"}
{"smiles": "O=C(Nc1cc(-c2nc3ncccc3o2)ccc1Cl)c1ccco1", "activity change": "-2.43%"}
{"smiles": "O=C1/C(=C\\c2cccnc2)CN(Cc2ccccc2)C/C1=C\\c1cccnc1", "activity change": "-1.65%"}
{"smiles": "CCOC(=O)CSc1ccccn1", "activity change": "-41% (active)"}
{"smiles": "Cc1ccc2c(c1)N(C(=O)CCC(=O)NCc1cccnc1)CCO2", "activity change": "-3.52%"}
{"smiles": "CN1CCN(c2ccncc2S(=O)(=O)N2CCCC2)CC1", "activity change": "-0.238%"}
{"smiles": "O=C1C2C3C=CC(C3)C2C(=O)N1c1ncc([N+](=O)[O-])s1", "note": "(centres undefined)", "activity change": "-1.62%"}
{"smiles": "Cn1c(=O)c(=O)n(C)c2cc(S(=O)(=O)NCCc3ccccc3)ccc21", "activity change": "-5.22%"}
{"smiles": "Cc1ccc(C)c(OCCC(=O)OCC(=O)c2ccc3c(c2)NC(=O)CO3)c1", "activity change": "-8.24%"}
{"smiles": "COc1cc(C=O)ccc1Oc1nnnn1-c1ccccc1", "activity change": "0.228%"}
{"smiles": "Cc1ccccc1CNC(=O)CCC(=O)N1Cc2ccccc2Oc2ncccc21", "activity change": "-84.3% (active)"}
{"smiles": "Brc1ccc(-c2csc(N/N=C/c3ccc4c(c3)OCO4)n2)cc1", "activity change": "-49.7% (active)"}
{"smiles": "COc1ccc(-c2nc(CS(=O)(=O)CC(=O)NCc3cccc(Br)c3)c(C)o2)cc1", "activity change": "-0.857%"}
{"smiles": "O=C(NCCCN1CCOCC1)c1ccc2c(c1)N(Cc1cccc(F)c1)C(=O)c1ccccc1S2", "activity change": "-77.1% (active)"}
{"smiles": "CC(C)N(C(=O)Cn1c(SCC(=O)N2CCN(c3ccccc3)CC2)nc2ccccc21)C(C)C", "activity change": "-3.64%"}
{"smiles": "CC(O)(c1cccc(F)c1)c1nc(-c2ccc3c(c2)OCO3)cs1", "note": "(centres undefined)", "activity change": "-0.833%"}
{"smiles": "CC(=O)c1c(C)c[nH]c1C", "activity change": "0.144%"}
{"smiles": "COCc1ccc(C(=O)NC2CC(C)(C)Cc3c2cnn3-c2ccc(C)cc2)o1", "note": "(centres undefined)", "activity change": "-1.13%"}
{"smiles": "O=C(Cn1c[n+](CC(=O)c2ccc([N+](=O)[O-])cc2)cn1)c1ccc([N+](=O)[O-])cc1", "activity change": "1.85% and -0.852%"}
{"smiles": "Cc1cc(C(=O)NNC(=S)NC(C)c2ccccc2)cs1", "note": "(centres undefined)", "activity change": "-0.958%"}
{"smiles": "COc1ccc(/C=C/C(=O)OCC(=O)NCc2cccs2)cc1OC", "activity change": "-2.94%"}
{"smiles": "CN1CCN(CC#CCC2(O)c3ccccc3-c3ccccc32)CC1", "activity change": "-0.316%"}
{"smiles": "Cc1occc1C(=O)Nc1cccc(S(=O)(=O)N2CCOCC2)c1", "activity change": "-3.31%"}
{"smiles": "O=C(NCCCN1CCCCC1)c1ccc2c(c1)NC(=O)C(N1CCOCC1)S2", "note": "(centres undefined)", "activity change": "-0.706%"}
{"smiles": "O=C1NC(c2ccccc2)=NC1(Nc1ccccn1)C(F)(F)F", "note": "(centres undefined)", "activity change": "-1.42%"}
{"smiles": "Cc1ccccc1NC(=O)C(C)c1ccc(-c2ccccc2)c(F)c1", "note": "(centres undefined)", "activity change": "-2.15%"}
{"smiles": "Cc1ccc(-c2cc(C(F)(F)F)n3ncc(C(=O)N4CCCCC4c4cccnc4)c3n2)cc1", "note": "(centres undefined)", "activity change": "-3.01%"}
{"smiles": "Cc1c(CN2CCC(CO)(CCOc3ccccc3)CC2)[nH]c2ccc(Cl)cc12", "activity change": "-56% (active)"}
{"smiles": "CSc1nc2ccccc2cc1/C=C(\\C#N)c1ccc(Cl)cc1Cl", "activity change": "2.8%"}
{"smiles": "O=C(O)c1ccccc1-c1ccccc1C(=O)NCc1cccnc1", "activity change": "-1.06%"}
{"smiles": "O=C(CCCCCn1c(=S)[nH]c2ccsc2c1=O)NC1CCCCC1", "activity change": "-30.8% (active)"}
{"smiles": "COC(=O)[C@@]1(Cc2ccc(F)cc2)[C@H]2c3cc(C(=O)N(C)C)n(CCc4c[nH]c5ccc(OC)cc45)c3C[C@H]2CN1C(=O)c1ccccc1", "activity change": "-0.685%"}
{"smiles": "COc1ccc(NC(=O)CSc2nnnn2-c2cccc(OC)c2)cc1", "activity change": "1.8%"}
{"smiles": "CCCc1nc2c(C)cc(-c3nc4ccccc4n3C)cc2n1Cc1ccc(-c2ccccc2C(=O)O)cc1", "activity change": "-0.702%"}
{"smiles": "Cc1c(C(=O)Nc2cccc(S(=O)(=O)N3CCOCC3)c2)oc2ccccc12", "activity change": "-1.92%"}
{"smiles": "C=CS(=O)c1sc(Cl)c(N2CCOCC2)c1[N+](=O)[O-]", "note": "(centres undefined)", "activity change": "-1.53%"}
{"smiles": "CCc1ccc(CN(C)C(C)C(=O)Nc2ccc(S(=O)(=O)N3CCCC3)cc2)cc1", "note": "(centres undefined)", "activity change": "-0.65%"}
{"smiles": "COc1cccc(-c2nn(-c3ccccc3)cc2/C=C(\\C#N)C(=O)NCCCn2ccnc2)c1", "activity change": "-0.966%"}
{"smiles": "COc1ccc(N2C(=O)CCC(C(=O)N(C)C3CCCCC3)C2c2ccc(OC)c(OC)c2)cc1", "note": "(centres undefined)", "activity change": "-0.957%"}
{"smiles": "CC1(C)CC[C@]2(C(=O)O)CC[C@]3(C)C(=CCC4[C@@]5(C)CC[C@H](O)C(C)(C)C5[C@H](O)C[C@]43C)[C@@H]2C1", "note": "(some centres undefined)", "activity change": "0.294%"}
{"smiles": "CC(C)NC(=O)CCCn1c(=S)[nH]c2cc3c(cc2c1=O)OCO3", "activity change": "-1.56%"}
{"smiles": "CC(NS(=O)(=O)c1ccc(Cl)cc1)C(=O)Nc1ccc2c(c1)OCCO2", "note": "(centres undefined)", "activity change": "-38.5% (active)"}
{"smiles": "Cc1nn(-c2ccccc2)c2sc(C(=O)N(Cc3ccco3)C(C)C(=O)NC(C)(C)C)cc12", "note": "(centres undefined)", "activity change": "1%"}
{"smiles": "CC(=O)c1c(C)n(-c2ccc(C)cc2)c2ccc(O)cc12", "activity change": "-47.3% (active)"}
{"smiles": "COc1cccc(C(=O)NCCS(=O)(=O)NCC2CCCO2)c1", "note": "(centres undefined)", "activity change": "-0.161%"}
{"smiles": "COc1ccc(C(CC(=O)Nc2ccc(C)cc2)NC(=O)C(F)(F)F)cc1", "note": "(centres undefined)", "activity change": "0.31%"}
{"smiles": "O=S1(=O)CC(N2CCN(c3ccccn3)CC2)CN1Cc1ccc(F)cc1", "note": "(centres undefined)", "activity change": "-0.743%"}
{"smiles": "CNC[C@H](CC1CCCCC1)NC[C@H](NCCC1CCCC1)[C@H](C)O", "activity change": "-0.857%"}
{"smiles": "CCc1ccc(/C=N/NC(=O)c2ccc(OC3CCCC3)cc2)s1", "activity change": "-13.3%"}
{"smiles": "COC(=O)c1ccc(S(=O)(=O)c2ccc(C(=O)OC)s2)s1", "activity change": "1.17%"}
{"smiles": "CCCc1ccc(OCC(O)CN2CCN(C(=O)OCC)CC2)cc1", "note": "(centres undefined)", "activity change": "0.305%"}
{"smiles": "O=C(NCc1ccco1)C1CCCN(S(=O)(=O)c2cccc3nonc23)C1", "note": "(centres undefined)", "activity change": "-0.959%"}
{"smiles": "COC(=O)c1ccc(-n2cnc3ccccc32)nc1", "activity change": "-67.7% (active)"}
{"smiles": "CC(=O)c1cc2c(cc1NC(=O)Cn1nc(-c3ccc(F)cc3)ccc1=O)OCO2", "activity change": "-31.8% (active)"}
{"smiles": "NC1=NC(c2ccc([N+](=O)[O-])cc2)N(c2ccc(F)cc2)C(N)=N1", "note": "(centres undefined)", "activity change": "1.53%"}
{"smiles": "Cc1cccc(N)c1SC1CCCCC1O", "note": "(centres undefined)", "activity change": "-39.7% (active)"}
{"smiles": "Cc1n[nH]c(=O)n1-c1ccc(Oc2ccccc2)cc1", "activity change": "-105% (active)"}
{"smiles": "COc1ccc(-n2nc3c(c2NC(=O)c2ccc(N4C(=O)CCC4=O)cc2)CSC3)cc1", "activity change": "-0.865%"}
{"smiles": "C/C(CC(=O)Nc1cccc(C(F)(F)F)c1)=N\\NC(=O)C(=O)NCC(C)C", "activity change": "-0.0398%"}
{"smiles": "O=C(Nc1ccc(Br)cc1)c1cc(S(=O)(=O)Nc2ccccn2)ccc1Cl", "activity change": "-1.07%"}
{"smiles": "Cc1cc(C(F)F)nn1CC(=O)NC1CCCCCC1", "activity change": "-0.636%"}
